# Assay results published in PubChem BioAssay (NCATS).
# Where “and” joins values, the source holds several entries; their conditions need not be identical. Identical values can stand only once. A number with no mark means an inactive call. Results filed as inconclusive are left out. A call without a number means that no potency is given here. Calls of active or inactive are those of the source. Calls come from the whole dose curve; as a rule, active = well fitted curve in the direction sought with a large enough effect; inconclusive = small, poorly fitted or top-dose-only effect, or another doubt; inactive = no such curve, though single readings can be large; an effect the other way counts as inactive or inconclusive. Where a SMILES comes first, the peptide text is derived from it. [ ]: non-standard residue; d: D form. pGlu = O=C1CC[C@@H](C(=O)O)N1; Thz = O=C(O)[C@@H]1CSCN1
# Assay: qHTS assay for cell viability of HEK293 cells (AID 743288); note: nearly all actives have a fitted effect of over 50% in size
# Settings: ATP luminescence (CellTiter-Glo), 18 h; max response: active compounds read low
# Summary of the method: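 Steps: plate 2,000 parental HEK293 cells per well; incubate ≥5 h, 37 C; add compounds in DMSO; incubate 18 h, 37 C; add CellTiter-Glo; wait 30 min at room temperature; read luminescence.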
row,SMILES,max response
1,COc1cc(CNC(=O)CCCC/C=C/C(C)C)ccc1O,-3.17% and -17.3%
2,O=C(O)[C@H](O)[C@@H](O)[C@H](O)[C@H](O)CO,-14.1%
3,c1ccc2sc(SSc3nc4ccccc4s3)nc2c1,-16% and 1.48%
4,CN1[C@@H]2CC[C@H]1CC(OC(=O)C(CO)c1ccccc1)C2 (stereo partly drawn),-4.41%
5,CCCCCCCCCCCCCCCC(=O)OC(C)C,-7.13%
6,Nc1cc(-c2ccncc2)c[nH]c1=O,-3.39%

# Assay: qHTS assay for cell viability of the p53RE-bla HCT-116 cell line (AID 743292); note: nearly all actives have a fitted effect of over 55% in size
# Settings: p53RE-bla HCT-116 viability, ATP luminescence, 16 h; series mostly up to 95 µM
# Summary of the method: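 Quantitative high-throughput format: compounds in DMSO were pinned onto p53RE-bla HCT-116 cells (4,000/well) and incubated 16 h at 37 C. Total intracellular ATP, read by CellTiter-Glo luminescence, reflects viable cell number.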
row,SMILES,Potency
1,COc1cc(CNC(=O)CCCC/C=C/C(C)C)ccc1O,inactive
2,O=C(O)[C@H](O)[C@@H](O)[C@H](O)[C@H](O)CO,inactive
3,c1ccc2sc(SSc3nc4ccccc4s3)nc2c1,inactive
4,CN1[C@@H]2CC[C@H]1CC(OC(=O)C(CO)c1ccccc1)C2 (stereo partly drawn),inactive
5,CCCCCCCCCCCCCCCC(=O)OC(C)C,inactive
6,Nc1cc(-c2ccncc2)c[nH]c1=O,inactive

# Assay: qHTS assay for measurement of the activity of small molecule inhibitors on Zika virus induced Caspase-3 activity in human astrocytoma cells (AID 1224859)
# Settings: SNB-19 ZIKV-induced caspase-3/7, luminescence, 6 h; series mostly up to 45.7 µM
# Summary of the method: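 Luminescent caspase-3/7 read-out (30 min reagent, room temperature) in human SNB-19 cells infected 6 h with ZIKV (2 FFU/cell) after 1 h compound pre-incubation; Data were normalised to uninfected and infected wells.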
row,SMILES,Potency
1,Cc1ccc(S(=O)(=O)/C=C/C#N)cc1,inactive
2,Nc1nc(Cl)nc2c1ncn2[C@@H]1O[C@H](COP(=O)(O)OP(=O)(O)OP(=O)(O)O)[C@@H](O)[C@H]1O,inactive
3,COC(=O)C1=C(C)NC(C)=C(C(=O)OCC(C)=O)C1c1ccccc1[N+](=O)[O-] (stereo not drawn),inactive
4,Nc1nc(SCc2ccc([N+](=O)[O-])cc2)c2ncn([C@@H]3O[C@H](CO)[C@@H](O)[C@H]3O)c2n1,inactive
5,CC(=O)SCC(CC(=O)c1ccc(C)cc1)C(=O)O (stereo not drawn),inactive
6,C[N+]1(C)C2CC(OC(=O)[C@H](CO)c3ccccc3)CC1C1OC12 (stereo partly drawn),inactive
7,CCc1c(C(=O)NCCc2ccc(N3CCCCC3)cc2)[nH]c2ccc(Cl)cc12,inactive
8,C[N+]1(C)[C@@H]2CC(OC(=O)[C@H](CO)c3ccccc3)C[C@H]1[C@@H]1O[C@@H]12 (stereo partly drawn),inactive
9,COc1ccc(-c2cc(=S)ss2)cc1,inactive
10,Cc1c(C(=O)O)c(O)cc2c1C(=O)c1c(O)c([C@@H]3O[C@H](CO)[C@@H](O)[C@H](O)[C@H]3O)c(O)c(O)c1C2=O,inactive
11,CC[C@@H](C)[C@H]1O[C@]2(CC[C@H]1C)C[C@@H]1C[C@@H](CC=C(C)[C@@H](O[C@H]3C[C@H](OC)[C@@H](O[C@H]4C[C@H](OC)[C@@H](O)[C@H](C)O4)[C@H](C)O3)[C@@H](C)C=CC=C3CO[C@@H]4[C@H](O)C(C)=C[C@@H](C(=O)O1)[C@]34O)O2,inactive
12,O=C(O)CC1CC(c2ccccc2)=NO1 (stereo not drawn),inactive
13,CO[C@@]1(NC(=O)Cc2cccs2)C(=O)N2C(C(=O)O)=C(COC(N)=O)CS[C@@H]21,inactive
14,Nc1ccc(C(=O)O)c(O)c1,inactive
15,CC(=O)c1ccc(OCC(=O)N2CCCCC2)cc1,inactive

# Assay: qHTS assay to identify small molecule inhibitors of chordoma cells - UCH-1 (AID 1259355); note: nearly all actives have a fitted effect of over 55% in size; note: potency is the fitted concentration of half-maximal effect
# Settings: UCH-1 chordoma viability, CellTiter-Glo, 48 h, combination, with auranofin plus four topoisomerase inhibitors; series mostly up to 46.1 µM
# Summary of the method: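 Screening used approved and investigational drugs in 15-point titration against 800 seeded cells per well. A fixed combination of auranofin with camptothecin, doxorubicin, rubitecan and topotecan followed compound addition, and growth was scored by CellTiter-Glo after 48hr.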
row,SMILES,Potency
1,C[S+](CC[C@H](N)C(=O)O)C[C@H]1O[C@@H](n2cnc3c(N)ncnc32)[C@H](O)[C@@H]1O (stereo partly drawn),inactive
2,C[C@H](O)[C@H](O)[C@H]1CNc2nc(N)[nH]c(=O)c2N1,inactive
3,COc1cccc2c1C(=O)c1c(O)c3c(c(O)c1C2=O)C[C@@](O)(C(=O)CO)C[C@@H]3O[C@H]1C[C@H](N)[C@H](O[C@@H]2CCCCO2)[C@H](C)O1,3980 nM (active)
4,O=C(O)COc1ccc(C(=O)c2cccs2)c(Cl)c1Cl,inactive
5,COc1cc(CNC(=O)CCCC/C=C/C(C)C)ccc1O,inactive
6,O=C1CC[C@@H](C(=O)N2CSC[C@H]2C(=O)O)N1 ([pGlu]-[Thz]-OH),inactive
7,O=C(O)[C@H](O)[C@@H](O)[C@H](O)[C@H](O)CO,inactive
8,CC(=O)O[C@H]1C[C@@]2(C)[C@@H](C[C@@H](O)[C@H]3[C@@]4(C)CC[C@@H](O)[C@@H](C)[C@@H]4CC[C@@]32C)/C1=C(\CCC=C(C)C)C(=O)O,inactive
9,COc1cc(/C=C/C(=O)CC(=O)/C=C/c2ccc(O)c(OC)c2)ccc1O,inactive
10,c1ccc2sc(SSc3nc4ccccc4s3)nc2c1,inactive
11,O=C(O)Cc1ccc(-c2ccccc2)cc1,inactive
12,CN1[C@@H]2CC[C@H]1CC(OC(=O)C(CO)c1ccccc1)C2 (stereo partly drawn),inactive
13,CO[C@H]1C[C@@H]2CC[C@@H](C)[C@@](O)(O2)C(=O)C(=O)N2CCCC[C@H]2C(=O)O[C@H]([C@H](C)C[C@@H]2CC[C@@H](O)[C@H](OC)C2)CC(=O)[C@H](C)C=C(C)[C@@H](O)[C@@H](OC)C(=O)[C@H](C)C[C@H](C)/C=C/C=CC=C1C,inactive
14,CC(=O)[C@]1(O)Cc2c(O)c3c(c(O)c2[C@@H](O[C@H]2C[C@H](N)[C@H](O)[C@H](C)O2)C1)C(=O)c1c(O)cccc1C3=O,1580 nM (active)
15,Cc1onc(-c2c(F)cccc2Cl)c1C(=O)N[C@@H]1C(=O)N2[C@@H]1SC(C)(C)[C@@H]2C(=O)O,inactive
16,CC1(C)S[C@@H]2[C@H](NC(=O)[C@H](N)c3ccc(O)cc3)C(=O)N2[C@H]1C(=O)O,inactive
17,CCCCCCCCCCCCCCCC(=O)OC(C)C,inactive
18,COc1cc2c3cc1Oc1cc(ccc1O)C[C@@H]1c4c(cc(OC)c(O)c4Oc4ccc(cc4)C[C@@H]3N(C)CC2)CC[N+]1(C)C,inactive
19,Nc1cc(-c2ccncc2)c[nH]c1=O,inactive
20,O=C(O)[C@H](CC(=O)N1C[C@H]2CCCC[C@H]2C1)Cc1ccccc1,inactive
21,CC1(C)[C@@H](O[C@H]2O[C@H](C(=O)O)[C@@H](O)[C@H](O)[C@H]2O[C@@H]2O[C@H](C(=O)O)[C@@H](O)[C@H](O)[C@H]2O)CC[C@]2(C)[C@H]3C(=O)C=C4[C@@H]5C[C@@](C)(C(=O)O)CC[C@]5(C)CC[C@@]4(C)[C@]3(C)CC[C@@H]12,inactive
